# From PubChem BioAssay
# Most compounds without a hit are left out; they make up all but 5% or so of the library.
# LmPK inhibitor: qHTS Assay for Inhibitors of Leishmania Mexicana Pyruvate Kinase (LmPK); Q27686; purified LmPK, Kinase-Glo ATP luminescence, 1 h; Potency, µM (highest dose often 57.5 µM), inactives show top-dose activity change, negative = inhibition, actives largely listed as inhibitors; 290,000 tested, 0.37% active; AID 1721, 2009; note: potency is the fitted concentration of half-maximal effect
# Target sequence (Q27686 whole entry, looked up): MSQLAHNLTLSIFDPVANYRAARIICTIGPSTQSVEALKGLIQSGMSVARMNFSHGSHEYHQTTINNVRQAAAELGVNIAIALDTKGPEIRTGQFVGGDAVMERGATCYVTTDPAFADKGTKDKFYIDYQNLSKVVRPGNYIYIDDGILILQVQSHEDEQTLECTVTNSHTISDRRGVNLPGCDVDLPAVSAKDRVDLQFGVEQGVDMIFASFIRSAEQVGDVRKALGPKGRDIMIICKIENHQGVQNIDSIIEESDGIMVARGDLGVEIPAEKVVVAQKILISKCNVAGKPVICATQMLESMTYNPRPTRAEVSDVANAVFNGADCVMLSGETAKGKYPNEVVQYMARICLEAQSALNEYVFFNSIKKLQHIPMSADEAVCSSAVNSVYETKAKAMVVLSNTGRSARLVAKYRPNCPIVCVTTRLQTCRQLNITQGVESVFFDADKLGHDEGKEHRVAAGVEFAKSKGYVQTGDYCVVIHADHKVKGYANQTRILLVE
#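 Pyruvate kinase activity monitored as ATP production (luciferase luminescence). Conditions: 0.1 nM enzyme, 0.5 mM PEP, 0.1 mM ADP, 1 h, RT; normalized against uninhibited and no-enzyme wells.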
# VACV mCherry inh: qHTS for Stage-Specific Inhibitors of Vaccinia Orthopoxvirus: mCherry Reporter Primary qHTS. Vaccinia virus mCherry reporter infection, fluorescence. Potency, µM (doses to about 36.5 µM), for inactives: at the highest dose activity change, negative = inhibition, usual class: inhibitors. 310,000 tested, 0.63% active; calls by dose curve; tested in A549 cells; note: potency is the fitted concentration of half-maximal effect; nearly all actives have a fitted effect of over 35% in size
# Vaccinia Venus: qHTS for Stage-Specific Inhibitors of Vaccinia Orthopoxvirus: Venus Reporter Primary qHTS; Vaccinia virus Venus reporter expression, fluorescence; Potency, µM (series often up to 36.5 µM), without a hit: at the top dose activity change, negative = inhibition, hits mostly inhibitors; 330,000 tested, 0.46% active; AID 720580, 2013; calls by dose curve; tested in A549 cells; note: potency is the fitted concentration of half-maximal effect; nearly all actives have a fitted effect of over 30% in size
# HCMV antiviral: qHTS Assay for inhibitors of the human cytomegalovirus (HCMV). HFF cells, HCMV-luciferase reporter, 72 h; hits give low values. activity change, negative = inhibition, % at 57.5 µM. 410,000 tested, 4.5% active. AID 1259415, 2018; in the data active = activity change below about -60%; inconclusive = no clear call, values can overlap the other calls; inactive = above about -39%
#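 Screen run at 2 compound doses on HFFs infected with reporter HCMV, MOI 1 PFU/cell. Luciferase activity from cell lysates at 72 h post infection gave inhibition relative to buffer-only and Salinomycin wells.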
# Tb PYK inh: qHTS of Trypanosoma Brucei Inhibitors | pyruvate kinase (Trypanosoma brucei), Q57TT1 | Potency, µM (titrated, usually from 76.8 µM), for the others: at the highest dose activity, negative = inhibition, usual class: inhibitors | 410,000 tested, 0.12% active | TbPYK enzyme, Kinase-Glo Plus ATP luminescence, 45 min; note: potency is the fitted concentration of half-maximal effect; nearly all actives have a fitted effect of over 50% in size
#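 Readout: single end-point luminescence (Kinase-Glo Plus, 10 min). Reaction conditions were TbPYK/substrate plus 130 uM ADP, 45 min at RT, pH 7.2 TEA buffer. No-enzyme wells served as controls, and data were normalized before concentration-response fitting.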
# * = called active by the depositor; i = inactive; ? = inconclusive; · = not tested or not shown; [ ] = remark or other dose. Unless noted, calls come from the whole dose curve; as a rule, active = well fitted curve in the direction sought with a large enough effect; inconclusive = small, poorly fitted or top-dose-only effect, or another doubt; inactive = no such curve, though single readings can be large; an effect the other way counts as inactive or inconclusive. % is set by controls: 0 for no effect and ±100 for the full control effect.
SMILES,LmPK inhibitor,VACV mCherry inh,Vaccinia Venus,HCMV antiviral,Tb PYK inh
COc1cc2c(cc1OC)CN(C(=O)c1ccc3[nH]c(C)c(C)c3c1)CC2,-6%,7%,-3%,16,0%
O=C(CN1CCOCC1)n1c2c(c3ccccc31)CCCC2,5%,-10%,-7%,3,1%
Cc1cccc(NC(=O)c2ccc(C3SCC(=O)N3CCc3ccccc3)cc2)c1C (stereo not given),-2%,·,·,-72*,?
CCN1CCC(O)(/C=C/c2ccc(C(C)C)cc2)C(C(=O)/C=C/c2ccc(C(C)C)cc2)C1 (stereo not given),·,11µM*,?,-61*,-9%
C=C1CCC2[C@](C)(CO)[C@H](O)CC[C@@]2(C)[C@@H]1C/C=C1\C(=O)OC[C@H]1O (stereo not given in full),·,-17%,-9%,-107*,4%
CCn1ncc(C2=NOC(C(=O)Nc3cnn(C45CC6CC(CC(C6)C4)C5)c3)C2)c1C (stereo not given),6%,·,·,-83*,-7%
CC1CCc2nc(NC(=O)C3COc4ccccc4O3)sc2C1 (stereo not given),-8%,-22%,-12%,-76*,0%
COCCS(=O)(=O)N(Cc1ccc(Br)cc1)[C@@H](C)C(=O)OC,·,?,7.1µM*,-10,0%
c1cncc(CSc2ccc(-c3cccnc3)nn2)c1,-1%,-12%,-14%,14,-2%
O=C(CCCOc1ccccc1)Nc1ccc(Cl)c(S(=O)(=O)N2CCOCC2)c1,·,-12%,-28%,-73*,-3%
O=C(CN1C(=O)CC(c2ccccc2)=Nc2ccccc21)NCc1ccccc1,7%,·,5%,22,-1%
CC(C)CNC(=O)CSc1nc(-c2cccs2)cc(C(F)(F)F)n1,2%,i,-9%,-68*,-6%
O=C(CCN1CCOCC1)NCc1ccccc1,9%,·,·,5,1%
O=C(CN1CCN(Cc2ccccc2)CC1)Nc1ccccc1-c1ccccc1,0%,?,-12%,-25,7%
COc1ccc(C2=NN(C(=O)CSc3nnc(C)c(=O)n3N)C(c3ccco3)C2)cc1 (stereo not given),1%,-3%,-14%,74,0%
CC(C)c1ccc(Nc2ccc(C(=O)O)cc2[N+](=O)[O-])cc1,4%,-18%,-12%,63,0%
O=C(c1scc2c1CCCC2)N1CCCCC1,-4%,-16%,-12%,15,-1%
CCC(=NCc1ccc2c(c1)OCO2)c1c(O)n(C)c(=O)n(C)c1=O,-1%,·,·,-66*,-2%
CCCCOC(=O)c1[nH]c2c(c1C)C(=O)CC(c1cc(OC)c(OC)c(OC)c1)C2 (stereo not given),2%,?,-27%,-63*,-1%
c1ccc(-c2ccc(SCc3cccnc3)nn2)nc1,-4%,11µM*,?,69,-11%
CCOC(=O)N1CCC(NC(=O)C2CCCN(Cc3nc(-c4ccc(CC)cc4)oc3C)C2)CC1 (stereo not given),-2%,-24%,-29%,-87*,3%
O=C1OCCC1=Cc1ccccc1,·,-13%,2%,21,-9%
O=C1c2ccc3c4c(ccc(c24)C(=O)N1NC(=O)C(F)(F)F)CC3,5%,-1%,-4%,-18,3%
CC(=O)N1CCN(CCS(=O)(=O)c2cc(Cl)ccc2Cl)CC1,·,?,?,-15,0%
O=C(Nc1cccc(S(=O)(=O)Nc2ccccc2Cl)c1)c1ccc(Cl)nc1,1%,?,-25%,-86*,2%
SMILES,LmPK inhibitor,VACV mCherry inh,Vaccinia Venus,HCMV antiviral,Tb PYK inh
N/C(=N\OC(=O)c1ccc2c(c1)OCO2)c1ccc(Cl)cc1,-24%,-4%,-6%,44,-6%
COc1ccc(N2CCN(c3ncnc4c3[nH]c3ccccc34)CC2)cc1,4%,·,?,-92*,-10%
O=C(Cn1ncc(Cl)c(Cl)c1=O)NCC1CCCCC1,1%,-26%,?,-101*,13%
O=C(CSc1nc(=O)n(CCN2CCOCC2)c2c1CCC2)Nc1ccccc1,·,-5%[7.34 µM],-15%[7.34 µM],-11,2%
COc1ccc(CCNc2nc(C)cc(C)c2C#N)cc1OC,5%,·,·,-33,-1%
CCc1nc2ccc(C(=O)Nc3ccc(OC)c(OC)c3)cn2c1N(C)Cc1cccs1,·,-21%,-18%,-79*,-10%
CCN(CC)S(=O)(=O)c1ccc(NC(=O)c2ccc(Cl)nc2)cc1,2%,-14%,-15%,-62*,1%
O=C(NCCc1cn2ccccc2n1)c1cc(COc2ccc3ncccc3c2)on1,2%,?,-15%,-76*,-1%
COc1ccc(S(=O)(=O)N2CCCCC2)cc1NCC(=O)Nc1ccc(C)cc1,3%,-17%,-10%,1,-3%
Clc1ccc(OCCN2CCCCC2)cc1Cl,-2%,-8%,-7%,-27,6%
C=CCn1c(SCC(=O)NCCc2ccccc2)nnc1C(C)NC(=O)c1cccs1 (stereo not given),-2%,·,·,-22,-9%
COc1cccc(NC(=O)C2(C)CCN2C(=O)Cc2ccc(C(C)C)cc2)c1 (stereo not given),·,3%,2%,-9,-3%
FC(F)(F)c1cnc(N2CCCN(C(=S)Nc3ccccc3)CC2)c(Cl)c1,5%,?,-6%[7.34 µM],-85*,10%
CCOc1ccc(C(NC(=O)c2ccco2)c2ccc(OC)c(OC)c2)cc1 (stereo not given),1%,-9%,-10%,56,2%
O=C(OCc1nnc(-c2ccc(Br)cc2)o1)c1ccco1,-1%,i,-3%,-10,0%
COc1cc(NC(=O)c2cccc3c(-c4cccnc4)coc23)cc(OC)c1OC,·,?,?,-39,5%
COc1ccccc1NC(=S)Nc1cccc2cnccc12,-2%,-16%,-10%,-79*,-17%
O=C(c1cccs1)N1CCc2ccccc21,?,i,-19%,36,-7%
Cc1ccc2nc(C3CCN(S(=O)(=O)c4ccc5ccccc5c4)CC3)[nH]c2c1,0%,?,?,-80*,-1%
O=C1NC[C@H](CCCCN2C[C@H](Cc3ccccc3)N(CCC3CCCCC3)C(=O)C2=O)N(CCc2ccc(O)cc2)C1=O,·,3%,-8%,-23,4%
O=C(Nc1cccc(S(=O)(=O)N2CCCCC2)c1)c1ccccc1NS(=O)(=O)c1ccc(F)cc1,4%,?,?,-98*,-9%
CC(C)N(C(=O)[C@H]1C[C@H](CC(=O)NCc2cccc(C(F)(F)F)c2)C(=O)N2CCc3c([nH]c4ccc(Cl)cc34)[C@]12C)C(C)C,·,?,11µM*,?,4%
CC1(CSc2ccccc2)CC(=O)N1 (stereo not given),·,i,-18%,-79*,0%
